PubChem BioAssay
Results with a measured potency or affinity are listed apart. The source made the active and inactive calls. No rule for the calls is given here.

These compounds were tested against Melanocortin receptor 4 (Homo sapiens) (UniProt P32245) (assay: MC4R antagonists, dose response, counter-screen for LGR2 antagonist project, cell-based, plate reader, cherry pick (AID 743444)). Conditions: MC4R-expressing cells, antagonist mode; series mostly up to 35 µM.
In the case of `CC(=O)c1ccc(Nc2cc(C)nc3c(C)cc(C)cc23)cc1`, the outcome is reported as “inactive”.
With `O=[N+]([O-])c1cc(S(=O)(=O)N2CCCCCC2)ccc1Cl` the outcome was “inactive”.
With `Cn1c(=O)c2cc(NC(=O)NCc3ccccc3)ccc2n1C/C=C/c1ccccc1` the outcome was “inactive”.
`CCOC(=O)c1c(C)n(C)c2ccc(OCC(O)CNCCc3ccccc3)cc12` (stereo not given) was tested, and the outcome was “inactive”.
In the case of `CC(C)(C)c1nc2ccc(Cl)cn2c1CC1CCCCC1`, the outcome is reported as “inactive”.
For `O=C(C[C@@H]1C[C@H]2c3cc(NC(=O)c4ccc5c(c4)OCO5)ccc3O[C@H]2[C@@H](CO)O1)NCc1ccc(Oc2ccccc2)cc1`, the outcome was “inactive”.
`CCOCCCn1c(SCc2nc3ccccc3s2)nc2ccccc2c1=O` was tested, and the outcome was “inactive”.
With `CCCCOc1cc(NCc2ccccc2)c2ncn(C(C)C)c2c1` the outcome was “inactive”.
For `Oc1ccc(-c2csc(-c3cccnc3)n2)c(O)c1`, the outcome was “inactive”.
`CCCCn1nnnc1C(c1cc2ccccc2o1)N1CCN(c2ccncc2)CC1` (stereo not given) was tested, and the outcome was “inactive”.
In the case of `O=C(c1ccc(CSc2nc3ccncc3[nH]2)cc1)N1CCN(c2cccc(Cl)c2)CC1`, the outcome is reported as “inactive”.
For `CC(C)OC(=O)c1ccc(NCc2cc(O)ccc2O)cc1Cl`, the outcome was “inactive”.
With `COc1ccc(CCNC(=O)C2CCN(S(=O)(=O)c3ccc(Cl)cc3)CC2)cc1OC` the outcome was “inactive”.
In the case of `C[C@H]1CCCCO[C@@H](CN(C)C(=O)Nc2ccc(C(F)(F)F)cc2)[C@@H](C)CN([C@@H](C)CO)C(=O)c2cc(NC(=O)CCC(F)(F)F)ccc2O1`, the outcome is reported as “inactive”.
With `COc1ccc(C(=O)CC(Sc2ccccc2N)c2ccc(OC)cc2)cc1` (stereo not given) the outcome was “inactive”.
In the case of `COc1ccc(S(=O)(=O)N2CCOCC2)cc1NC(=O)COc1ccc(C)cc1`, the outcome is reported as “inactive”.
`O=C(c1ccc2c(c1)OCCO2)C1CCN(S(=O)(=O)c2ccc(F)cc2)CC1` was tested, and the outcome was “inactive”.
`COc1ccc2cc(C#N)c(Nc3cccc(F)c3)nc2c1` was tested, and the outcome was “inactive”.
With `C[C@@H]1CN([C@H](C)CO)C(=O)Cc2cc(NC(=O)CCC(F)(F)F)ccc2O[C@@H]1CN(C)CC1CCCCC1` the outcome was “inactive”.
`COC(=O)c1ccc(Nc2cc(C)nc3ccc(C)cc23)cc1` was tested, and the outcome was “inactive”.
`COc1ccccc1N1CCN(C(=O)c2sc3nc(-c4ccc(F)cc4)cn3c2C)CC1` was tested, and the outcome was “inactive”.
With `CC(C)c1ccc2c(c1)C(N1CCNCC1)Cc1ccc(F)cc1S2` (stereo not given) the outcome was “inactive”.
With `CNCc1ccccc1Sc1ccc(O)c(O)c1` the outcome was “inactive”.
In the case of `CC(C)(C)c1ccc(Cn2c(=O)cnc3ccccc32)cc1`, the outcome is reported as “inactive”.
In the case of `COc1ccc(-c2cc(C(F)(F)F)nc(S(=O)(=O)CCCC(=O)Nc3cccc(O)c3)n2)cc1OC`, the outcome is reported as “inactive”.
For `O=C(CSc1ncnc2[nH]ncc12)Nc1nc(-c2ccc(F)c(F)c2)cs1`, the outcome was “inactive”.
In the case of `Cc1ccc(S(=O)(=O)Nc2ccc3c(c2)C(=O)N([C@H](C)CO)C[C@@H](C)[C@H](CN(C)S(=O)(=O)c2cccs2)OCCCC[C@@H](C)O3)cc1`, the outcome is reported as “inactive”.
With `COc1cccc(C#Cc2ccc([C@@H]3[C@@H](CO)N(C(=O)C4CCC4)[C@H]3C#N)cc2)c1` the outcome was “inactive”.
`CC(C)N(C(=O)COC(=O)c1ccccc1C(=O)c1ccc(Cl)c([N+](=O)[O-])c1)C(C)C` was tested, and the outcome was “inactive”.
In the case of `COc1cc(NC2CCCCC2O)c2nc(-c3ccc(Cl)cc3)ccc2c1` (stereo not given), the outcome is reported as “inactive”.
For `N#C[C@@H]1[C@H](c2ccc(C#Cc3cccc(F)c3)cc2)[C@@H](CO)N1C(=O)C1CC1`, the outcome was “inactive”.
In the case of `O=C(CSc1nc2ccccc2[nH]1)Nc1nc(-c2cccc(Br)c2)cs1`, the outcome is reported as “inactive”.
For `COc1cc(/C=N/Nc2nc(C)nc3c2cnn3-c2ccccc2)ccc1O`, the outcome was “inactive”.
In the case of `O=C(Cn1ncc(Cl)c(Cl)c1=O)N1CCOCC1`, the outcome is reported as “inactive”.
With `c1ccc(COc2cccc(-c3cc4nc(NCCCn5ccnc5)ccn4n3)c2)cc1` the outcome was “inactive”.
For `CCOc1cccc2sc(Nc3nc4ccc(NC(C)=O)cc4s3)nc12`, the outcome was “inactive”.
For `Cc1ccc2nc(C(F)(F)F)c(C#N)c(N)c2c1`, the outcome was “inactive”.
With `COc1ccccc1CN(C)C[C@@H]1OCc2cnnn2CCCC(=O)N([C@H](C)CO)C[C@H]1C` the outcome was “inactive”.
`Cc1ccc(NC(=O)c2ncn(CC(=O)N3CCN(c4ccccn4)CC3)n2)cc1C` was tested, and the outcome was “inactive”.
With `O=C(Nc1ccc(N2CCN(C(=O)c3ccccc3)CC2)cc1)c1cc2ccccc2o1` the outcome was “inactive”.
